The structures appear in SMILES notation. Inconclusive results are not listed. The source made the active and inactive calls. How the source made its calls, unless noted: active means hit-call score of the fitted dose curve at least 0.9, where 1 is the maximum; inactive means score below 0.9.

Assay [1] is described as follows: ATG_GLI_CIS: Attagene CIS-FACTORIAL HepG2 Assay for human Zinc Finger Protein GLI1 (AID 2282945). Particulars: HepG2, Attagene cis-factorial reporter mRNA, GLI element; actives raise or lower the signal. A digest of the protocol:
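Bidirectional curve fits relative to DMSO, using reporter mRNA levels from RT-PCR plus capillary electrophoresis. Cells were HepG2 transiently carrying cis-regulated reporter constructs, harvested 24 h after dosing.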

Assay [2] in a line: ATG_GRE_CIS: Attagene CIS-FACTORIAL HepG2 Assay for human Glucocorticoid Response Elements (GRE) (AID 2282947). Particulars: HepG2 GRE cis-reporter, Attagene multiplex mRNA; actives raise or lower the signal. The essentials: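 Multiplexed cis-reporter mRNA induction, HepG2, 24 h post-dose. RT-PCR, FAM-labelled, HpaI-digested amplicons by CE. Bidirectional fit vs DMSO.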
The target in assay [3] is Hepatocyte nuclear factor 6 (Homo sapiens) (UniProt Q9UBC0). Kind of assay: ATG_HNF6_CIS: Attagene CIS-FACTORIAL HepG2 Assay for human Hepatocyte Nuclear Factor 6 (HNF6) (AID 2282952). The note with it: HepG2 Attagene cis-factorial HNF6 reporter transcription; actives raise or lower the signal. A digest of the protocol:
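Endogenous transcription factor activity in human HepG2 liver cells was captured through cis-regulated reporter constructs. After 24 h treatment, reporter mRNA was measured by RT-PCR with capillary electrophoresis, and activity was fitted in both directions relative to DMSO.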

In assay [4] the target is Heat shock factor protein 1 (Homo sapiens) (UniProt Q00613). Kind of assay: ATG_HSE_CIS: Attagene CIS-FACTORIAL HepG2 Assay for human Heat Shock Transcription Factor 1 (HSE) (AID 2282953). Particulars: HepG2 HSE cis-reporter, Attagene RNA transcription; actives raise or lower the signal. The essentials: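 After a 24 h incubation with test chemical, transfected HepG2 cells were harvested for RNA; reporter transcripts were measured by RT-PCR and capillary electrophoresis. Values reflect gain or loss of signal relative to DMSO.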

Assay [5] can be described thus: ATG_SREBP_CIS: Attagene CIS-FACTORIAL HepG2 Assay for human Sterol Regulatory Element Binding (SREBP) (AID 2282962). The note with it: HepG2 Attagene cis-factorial SREBP reporter, mRNA; actives raise or lower the signal. A digest of the protocol: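 Endogenous factor activity is measured in HepG2 through multiplexed reporter units under cis-element control. Following a 24 h incubation, reporter transcripts are reverse-transcribed, PCR-amplified and sized by capillary electrophoresis; activity is fitted in both directions relative to DMSO.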

Assay [6] concerns the target Hepatocyte nuclear factor 4-alpha (Homo sapiens) (UniProt P41235). Kind of assay: ATG_HNF4a_TRANS: Attagene TRANS-FACTORIAL HepG2 Assay for human Hepatocyte Nuclear Factor 4 alpha (HNF4a) (AID 2282982; active means hit-call score of the fitted dose curve at least 0.9, where 1 is the maximum). The note with it: HepG2 HNF4a transactivation reporter, mRNA readout. The essentials:
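Multiplexed reporter assay: transfected HepG2, 24 h exposure, total RNA → oligo(dT) RT → PCR → 6-FAM extension → HpaI digest → CE fluorescence. DMSO = negative control.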

Assay [7] is described as follows: ATG_M_06_TRANS: Attagene TRANS-FACTORIAL HepG2 Assay for M06 Transcription Factor (Internal Marker) (AID 2282983; active means hit-call score of the fitted dose curve at least 0.9, where 1 is the maximum). The note with it: HepG2 Attagene TRANS M06 internal marker reporter. The essentials: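 Human liver HepG2 cells bearing transiently transfected chimeric NR-GAL4 reporter units were treated with chemicals for 24 h. Total RNA was reverse-transcribed, reporter sequences amplified and labelled, then quantified by capillary electrophoresis. Activity was fitted upward relative to DMSO.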

Assay [8] can be described thus: ATG_NF_kB_CIS: Attagene CIS-FACTORIAL HepG2 Assay for human Nuclear Factor Kappa B (NF-kB) (AID 2282991). The note with it: HepG2 Attagene cis-factorial NF-kB reporter mRNA; actives raise or lower the signal. The essentials:
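Fluorescence of labelled RT-PCR products separated by capillary electrophoresis gives reporter mRNA levels from transfected HepG2 cells exposed 24 h; values are fitted in both directions relative to DMSO.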

Assay [9] in a line: ATG_NRF2_ARE_CIS: Attagene CIS-FACTORIAL HepG2 Assay for human Nuclear Factor Erythroid 2 Related Factor 2 (NFR2) response to Antioxidant Response Elements (ARE) (AID 2282992). The note with it: HepG2 Attagene ARE/NRF2 reporter, transcription factor activity; actives raise or lower the signal. A digest of the protocol:
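Endogenous transcription factor activity in human liver HepG2 cells is tracked via a cis-element-driven reporter within a multiplexed set. mRNA induction is read by RT-PCR and capillary electrophoresis after 24 h, with DMSO as baseline.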

The target of assay [10] is human Peroxisome Proliferator-activated Receptor alpha (PPARa), PPARA (gene 5465) (UniProt Q07869). Nature of the assay: ATG_PPARa_TRANS: Attagene TRANS-FACTORIAL HepG2 Assay for human Peroxisome Proliferator-activated Receptor alpha (PPARa) (AID 2283001; active means hit-call score of the fitted dose curve at least 0.9, where 1 is the maximum;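 on AC50: potency for gain of reporter signal over DMSO so agonist or activator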). The essentials: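 Transfected HepG2 cells treated with test chemical for 24 h. RNA isolated, reverse-transcribed with oligo(dT), PCR-amplified, FAM-labelled and HpaI-digested. Fragments sized by capillary electrophoresis; gain-of-signal fit relative to DMSO.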

Assay [11] can be described thus: TOX21_p53_BLA_p2_viability: Viability Assessment in the Tox21 HCT-116 p53 Agonism Beta-lactamase Assay, Phase 2 (AID 2283591; active means hit-call score of the fitted dose curve at least 0.9, where 1 is the maximum;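 further: compound exposure lasted 16 h at 37 °C; actives lower the ATP signal meaning cytotoxicity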). The essentials: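 Cytotoxicity readout: CellTiter-Glo ATP luminescence, 30 min at room temperature, after the beta-lactamase read. Cells were HCT116 exposed 16 h at 37C to compounds pin-transferred at 217-fold dilution from DMSO stocks.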

In assay [12] the target is Cellular tumor antigen p53 (Homo sapiens) (UniProt P04637). Kind of assay: TOX21_p53_BLA_p5_ratio: Tox21 HCT-116 p53 Agonism Beta-lactamase Assay, Ratio, Phase 5 (AID 2283599; active means hit-call score of the fitted dose curve at least 0.9, where 1 is the maximum). A digest of the protocol: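 Beta-lactamase reporter ratio (blue 460 nm over green 530 nm, 405 nm excitation) after 2 h CCF4-AM loading, in HCT-116 cells exposed 16 h at 37 C to compounds pinned at 217-fold dilution. Increases relative to DMSO baseline scored.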

Assay [13] is described as follows: TOX21_p53_BLA_p5_viability: Viability Assessment in the Tox21 HCT-116 p53 Agonism Beta-lactamase Assay, Phase 5 (AID 2283600; active means hit-call score of the fitted dose curve at least 0.9, where 1 is the maximum). A digest of the protocol:
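Viability is taken from cellular ATP content, measured by luciferase luminescence in the same wells after the beta-lactamase ratio read. Cells are seeded at 4000 per well and exposed to DMSO-dissolved compounds, diluted 217-fold, for 16 h.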

Assay [14] deals with Cellular tumor antigen p53 (Homo sapiens) (UniProt P04637). Nature of the assay: TOX21_p53_BLA_p4_ratio: Tox21 HCT-116 p53 Agonism Beta-lactamase Assay, Ratio, Phase 4 (AID 2283601; active means hit-call score of the fitted dose curve at least 0.9, where 1 is the maximum). A digest of the protocol:
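Signal is the blue/green (460nm/530nm) ratio of cleaved versus uncleaved CCF4-AM substrate, read after 2 h substrate loading. Cells were HCT116 carrying the p53-responsive beta-lactamase reporter, dosed 16 h at 37C, 5% CO2; CellTiter-Glo measured in parallel.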

Assay [15] is described as follows: ATG_PBREM_CIS: Attagene CIS-FACTORIAL HepG2 Assay for human Phenobarbital-responsive Enhancer Module (PBREM) (AID 2282955). Particulars: HepG2 PBREM cis-reporter, Attagene multiplexed transcription; actives raise or lower the signal. A digest of the protocol: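 Measures endogenous factor action on a phenobarbital-responsive enhancer module. HepG2 transiently carrying cis reporters, 24 h treatment, mRNA read-out by RT-PCR plus capillary electrophoresis.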

Assay [16] in a line: ATG_Oct_MLP_CIS: Attagene CIS-FACTORIAL HepG2 Assay for human Octamer-Binding Transcription Factor (Oct) (AID 2282993). The note with it: HepG2 Attagene cis-factorial Oct reporter, mRNA; actives raise or lower the signal. A digest of the protocol:
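Cells of the HepG2 line express promoter-controlled reporter sequences whose mRNA levels, after 24 h treatment, are measured by RT-PCR and capillary electrophoresis. Increases and decreases are scored relative to DMSO.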

In assay [17] the target is human Retinoid X Receptor beta (RXRb), RXRB (gene 6257) (UniProt P28702). Nature of the assay: ATG_RXRb_TRANS: Attagene TRANS-FACTORIAL HepG2 Assay for human Retinoid X Receptor beta (RXRb) (AID 2283013; active means hit-call score of the fitted dose curve at least 0.9, where 1 is the maximum). A digest of the protocol: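 Read-out: reporter mRNA induction via RT-PCR plus capillary electrophoresis fluorescence, analysed as signal increase relative to DMSO. Cells were human HepG2, transiently transfected with GAL4-UAS reporter constructs and chimeric receptor-Gal4 fusions, dosed for 24 h.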

The nature of assay [18]: TOX21_p53_BLA_p3_viability: Viability Assessment in the Tox21 HCT-116 p53 Agonism Beta-lactamase Assay, Phase 3 (AID 2283593; active means hit-call score of the fitted dose curve at least 0.9, where 1 is the maximum;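 further: cells exposed to compound for 16 h before reading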). A digest of the protocol: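 Cellular ATP was quantified by CellTiter-Glo luminescence, read after 30 min at room temperature. Beforehand, HCT116 cells (4000/well) received compound 5 h post-seeding, 217-fold diluted from DMSO, then incubated 16 h at 37C.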

Assay [19] addresses Signal transducer and activator of transcription 3 (Homo sapiens) (UniProt P40763). Kind of assay: ATG_STAT3_CIS: Attagene CIS-FACTORIAL HepG2 Assay for human Signal Transducer and Activator of Transcription 3 (STAT3) (AID 2282963). Particulars: HepG2, Attagene cis-factorial STAT3 reporter transcription; actives raise or lower the signal. A digest of the protocol:
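Cis-factorial format: endogenous transcription factors in HepG2 drive transfected reporter units. After 24 h treatment, reporter RNA was reverse-transcribed, amplified, FAM-labelled and HpaI-digested before CE analysis; activity scored in both directions against DMSO.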

Assay [20] has as its target Cellular tumor antigen p53 (Homo sapiens) (UniProt P04637). Nature of the assay: TOX21_p53_BLA_p3_ratio: Tox21 HCT-116 p53 Agonism Beta-lactamase Assay, Ratio, Phase 3 (AID 2283596; active means hit-call score of the fitted dose curve at least 0.9, where 1 is the maximum). A digest of the protocol: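 Cells were seeded at 4000/well, rested 5 h at 37C, then dosed with DMSO compound solutions (217-fold dilution) for 16 h. CCF4-AM substrate was loaded for 2 h at room temperature, and the 460/530 nm emission ratio was fitted for gain of signal versus DMSO.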

Sequence of Hepatocyte nuclear factor 6 (Homo sapiens) (Q9UBC0 whole entry, looked up): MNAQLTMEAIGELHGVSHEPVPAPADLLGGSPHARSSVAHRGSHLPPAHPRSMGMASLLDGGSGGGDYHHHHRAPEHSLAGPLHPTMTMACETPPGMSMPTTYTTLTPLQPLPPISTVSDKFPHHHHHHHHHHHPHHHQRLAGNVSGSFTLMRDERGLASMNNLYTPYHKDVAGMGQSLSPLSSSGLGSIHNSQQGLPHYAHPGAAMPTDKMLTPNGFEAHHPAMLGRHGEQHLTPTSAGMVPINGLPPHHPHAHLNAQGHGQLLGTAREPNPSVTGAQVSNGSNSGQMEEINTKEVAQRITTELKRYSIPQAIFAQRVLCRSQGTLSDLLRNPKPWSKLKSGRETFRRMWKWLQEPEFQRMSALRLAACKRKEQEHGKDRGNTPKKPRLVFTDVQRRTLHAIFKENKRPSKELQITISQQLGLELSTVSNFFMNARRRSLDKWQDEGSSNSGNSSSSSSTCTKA
Sequence of Hepatocyte nuclear factor 4-alpha (Homo sapiens) (P41235 whole entry, looked up): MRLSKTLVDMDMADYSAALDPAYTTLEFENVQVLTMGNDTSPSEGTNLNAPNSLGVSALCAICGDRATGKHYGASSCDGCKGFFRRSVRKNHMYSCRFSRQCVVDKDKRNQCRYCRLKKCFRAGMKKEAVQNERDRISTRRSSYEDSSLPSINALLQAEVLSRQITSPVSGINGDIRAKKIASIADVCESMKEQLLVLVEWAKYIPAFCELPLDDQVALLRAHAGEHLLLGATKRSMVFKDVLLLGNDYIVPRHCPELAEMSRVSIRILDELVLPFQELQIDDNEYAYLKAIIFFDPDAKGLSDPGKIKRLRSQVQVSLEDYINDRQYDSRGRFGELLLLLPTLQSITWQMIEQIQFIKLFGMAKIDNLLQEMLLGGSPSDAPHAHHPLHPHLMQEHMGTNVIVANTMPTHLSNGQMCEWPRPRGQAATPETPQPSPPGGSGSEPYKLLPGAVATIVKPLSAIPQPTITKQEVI
Sequence of human Retinoid X Receptor beta (RXRb), RXRB (gene 6257) (P28702 whole entry, looked up, the tested form may be a part): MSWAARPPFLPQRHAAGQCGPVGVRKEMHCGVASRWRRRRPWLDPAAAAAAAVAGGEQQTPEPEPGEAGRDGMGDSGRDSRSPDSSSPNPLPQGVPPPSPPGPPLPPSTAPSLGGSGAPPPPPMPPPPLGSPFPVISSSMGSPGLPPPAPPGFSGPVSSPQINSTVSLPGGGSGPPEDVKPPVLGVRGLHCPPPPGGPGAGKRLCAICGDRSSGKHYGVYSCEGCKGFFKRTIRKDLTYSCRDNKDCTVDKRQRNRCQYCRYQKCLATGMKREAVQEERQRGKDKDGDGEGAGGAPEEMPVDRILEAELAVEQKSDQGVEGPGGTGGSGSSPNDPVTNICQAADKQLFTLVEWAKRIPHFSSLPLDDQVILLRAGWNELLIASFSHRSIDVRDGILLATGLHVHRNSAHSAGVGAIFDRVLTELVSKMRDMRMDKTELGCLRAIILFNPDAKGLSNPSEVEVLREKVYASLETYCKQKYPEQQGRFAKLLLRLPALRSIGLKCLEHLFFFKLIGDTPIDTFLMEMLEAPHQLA
Sequence of human Peroxisome Proliferator-activated Receptor alpha (PPARa), PPARA (gene 5465) (Q07869 whole entry, looked up, the tested form may be a part): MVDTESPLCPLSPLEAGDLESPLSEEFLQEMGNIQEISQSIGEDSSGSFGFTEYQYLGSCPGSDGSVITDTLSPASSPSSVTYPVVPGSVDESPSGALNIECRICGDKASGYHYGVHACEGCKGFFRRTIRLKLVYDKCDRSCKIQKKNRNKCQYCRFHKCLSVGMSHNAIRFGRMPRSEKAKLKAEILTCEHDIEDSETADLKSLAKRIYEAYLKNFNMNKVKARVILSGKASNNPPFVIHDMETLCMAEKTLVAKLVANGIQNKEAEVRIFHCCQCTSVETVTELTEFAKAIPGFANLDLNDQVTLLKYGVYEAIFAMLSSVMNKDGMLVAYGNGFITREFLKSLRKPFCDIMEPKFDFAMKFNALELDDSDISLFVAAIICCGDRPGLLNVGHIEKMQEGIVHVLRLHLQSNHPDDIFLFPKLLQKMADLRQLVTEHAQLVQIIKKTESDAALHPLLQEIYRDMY
Sequence of Heat shock factor protein 1 (Homo sapiens) (Q00613 whole entry, looked up): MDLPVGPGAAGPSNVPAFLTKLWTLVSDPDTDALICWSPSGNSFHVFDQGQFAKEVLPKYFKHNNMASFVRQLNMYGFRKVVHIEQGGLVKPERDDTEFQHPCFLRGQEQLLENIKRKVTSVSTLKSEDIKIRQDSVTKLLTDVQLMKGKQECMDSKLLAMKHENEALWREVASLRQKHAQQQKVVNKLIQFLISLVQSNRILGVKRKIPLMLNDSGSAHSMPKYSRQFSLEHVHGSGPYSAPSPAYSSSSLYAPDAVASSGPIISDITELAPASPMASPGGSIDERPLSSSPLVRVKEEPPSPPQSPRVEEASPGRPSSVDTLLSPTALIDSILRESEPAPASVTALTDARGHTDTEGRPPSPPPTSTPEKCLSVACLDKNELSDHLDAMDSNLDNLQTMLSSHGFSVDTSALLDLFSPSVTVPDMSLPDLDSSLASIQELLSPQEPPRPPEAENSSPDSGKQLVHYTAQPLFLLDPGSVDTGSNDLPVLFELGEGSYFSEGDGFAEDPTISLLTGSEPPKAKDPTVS
Sequence of Signal transducer and activator of transcription 3 (Homo sapiens) (P40763 whole entry, looked up): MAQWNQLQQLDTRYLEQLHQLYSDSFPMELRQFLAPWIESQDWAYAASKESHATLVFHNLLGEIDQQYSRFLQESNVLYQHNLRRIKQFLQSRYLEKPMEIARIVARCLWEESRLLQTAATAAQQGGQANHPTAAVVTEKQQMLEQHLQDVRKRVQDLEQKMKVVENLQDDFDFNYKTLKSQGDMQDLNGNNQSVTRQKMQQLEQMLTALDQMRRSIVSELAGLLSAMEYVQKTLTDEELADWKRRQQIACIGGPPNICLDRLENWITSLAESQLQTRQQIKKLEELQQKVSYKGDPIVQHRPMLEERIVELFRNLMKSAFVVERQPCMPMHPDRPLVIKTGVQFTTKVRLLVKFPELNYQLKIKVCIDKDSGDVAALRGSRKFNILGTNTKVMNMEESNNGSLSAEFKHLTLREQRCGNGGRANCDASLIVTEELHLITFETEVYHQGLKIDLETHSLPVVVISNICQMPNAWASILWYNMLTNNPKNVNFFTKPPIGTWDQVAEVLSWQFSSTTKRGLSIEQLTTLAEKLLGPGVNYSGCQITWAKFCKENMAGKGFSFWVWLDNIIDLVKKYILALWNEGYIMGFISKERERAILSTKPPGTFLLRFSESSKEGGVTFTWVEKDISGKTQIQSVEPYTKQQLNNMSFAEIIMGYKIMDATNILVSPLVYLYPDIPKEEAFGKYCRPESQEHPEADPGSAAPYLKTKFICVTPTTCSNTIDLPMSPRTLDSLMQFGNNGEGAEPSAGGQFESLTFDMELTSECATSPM
Sequence of Cellular tumor antigen p53 (Homo sapiens) (P04637 whole entry, looked up): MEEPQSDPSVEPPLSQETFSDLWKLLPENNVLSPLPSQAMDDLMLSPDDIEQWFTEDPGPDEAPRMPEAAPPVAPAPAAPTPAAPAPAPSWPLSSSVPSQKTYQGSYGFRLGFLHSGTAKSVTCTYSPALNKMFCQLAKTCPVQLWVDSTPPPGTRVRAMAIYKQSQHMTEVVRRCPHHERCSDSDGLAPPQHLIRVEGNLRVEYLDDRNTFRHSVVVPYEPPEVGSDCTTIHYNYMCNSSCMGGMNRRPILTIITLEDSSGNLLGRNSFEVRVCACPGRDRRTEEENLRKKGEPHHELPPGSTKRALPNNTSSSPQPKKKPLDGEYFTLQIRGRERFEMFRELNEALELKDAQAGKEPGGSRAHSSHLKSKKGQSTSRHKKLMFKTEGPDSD

On to `C=C(C)C(=O)OCCCCCC`, for which the outcome in [1], in [2], in assay [3], in assay [4], in assay [5] and in assay [6] was inactive. Besides, the call in [7], in assay [8], in assay [9], in [10], in assay [11] and in assay [12] was inactive. In addition, the outcome in [13] and in assay [14] was inactive.

For the compound `C=C(C)C(=O)OCC1CCCO1` (stereo not given), the outcome in [2], in assay [3], in [4], in assay [15], in [5] and in assay [6] was inactive. For the same compound, the compound was called inactive in assay [7], in assay [9], in assay [16], in [10], in assay [17] and in assay [11]. Besides, the compound was called inactive in assay [18], in assay [12], in assay [13] and in assay [14].

As usually defined, the AC50 is the midpoint of the concentration-response curve, whichever way the signal moves. On to `CN1CCCC1`, for which the result in [1], in assay [3], in [15], in assay [5], in assay [19] and in assay [6] was inactive. For the same compound, the outcome in assay [7], in [8], in assay [10], in [11], in assay [18] and in assay [12] was inactive. Moreover, the outcome in [14] was inactive. For the same compound, the AC50 in [9] is 26.2 µM (active).

Regarding `CCCCCCC1CCCC(=O)O1` (stereo not given), the compound was classed as inactive in assay [1], in [2], in assay [3], in [4], in assay [15] and in [5]. For the same compound, the result in assay [19], in [6], in assay [7], in assay [16], in assay [11] and in assay [18] was inactive. Moreover, the outcome in [12], in assay [13] and in [14] was inactive. The AC50 in assay [9] is 139 µM (active); in assay [10] it was 27.3 µM (active).

Regarding `CC=CC(=O)O`, the result in [1], in assay [2], in [3], in assay [4], in [5] and in assay [19] was inactive. For the same compound, the outcome in [6], in [7], in assay [8], in assay [9] and in assay [16] was inactive.

On to `Cc1cc(O)cc(C)c1Cl`, for which the result in assay [2], in [3], in assay [5], in assay [19], in assay [7] and in assay [8] was inactive. In addition, in assay [10], the compound was classed as inactive. In addition, the AC50 is 100 µM (active) in [16] and 48.8 µM (active) in assay [17].

In the case of `CCc1cc(C(N)=S)ccn1`, the outcome in assay [1], in [2], in assay [3], in [4], in assay [5] and in assay [6] was inactive. In addition, the compound was called inactive in assay [7], in assay [8], in assay [9], in assay [16], in assay [10] and in [17]. Also, the compound was classed as inactive in assay [11], in [18], in assay [20], in assay [12], in assay [13] and in [14].

Regarding `CCC(C)C1N=C(C)C(C)S1` (stereo not given), the compound was called inactive in assay [1], in assay [2], in assay [3], in assay [4], in [5] and in assay [19]. Moreover, the compound was called inactive in [7], in [8], in assay [9], in assay [16], in assay [17] and in assay [11]. In addition, the result in assay [20], in assay [12] and in assay [14] was inactive.

As to `C/C=C(\C)C(=O)OCC/C=C\CC`, the outcome in assay [1], in assay [2], in [4], in [15], in assay [5] and in assay [19] was inactive. Also, the call in [8], in assay [16], in [17], in assay [11], in assay [20] and in assay [14] was inactive.

With `CC(=O)CCc1ccccc1`, the result in assay [1], in assay [3], in [4], in assay [15], in [8] and in assay [9] was inactive. Besides, the call in assay [16], in assay [10], in assay [11], in [18], in [20] and in assay [12] was inactive. Also, the result in assay [13] and in assay [14] was inactive.
